# Data published in the supplement of paper PMC3334620.
# Over roughly 33,000 sequences, “E-score (-0.5 to 0.5)” has its median near -0.015; the highest 2% begin near 0.3. For the sample, the highest values were picked, then their nearest neighbours and some sequences at random.
# Biological target: T1, Abf1 (UniProt P14164)
# T1 sequence: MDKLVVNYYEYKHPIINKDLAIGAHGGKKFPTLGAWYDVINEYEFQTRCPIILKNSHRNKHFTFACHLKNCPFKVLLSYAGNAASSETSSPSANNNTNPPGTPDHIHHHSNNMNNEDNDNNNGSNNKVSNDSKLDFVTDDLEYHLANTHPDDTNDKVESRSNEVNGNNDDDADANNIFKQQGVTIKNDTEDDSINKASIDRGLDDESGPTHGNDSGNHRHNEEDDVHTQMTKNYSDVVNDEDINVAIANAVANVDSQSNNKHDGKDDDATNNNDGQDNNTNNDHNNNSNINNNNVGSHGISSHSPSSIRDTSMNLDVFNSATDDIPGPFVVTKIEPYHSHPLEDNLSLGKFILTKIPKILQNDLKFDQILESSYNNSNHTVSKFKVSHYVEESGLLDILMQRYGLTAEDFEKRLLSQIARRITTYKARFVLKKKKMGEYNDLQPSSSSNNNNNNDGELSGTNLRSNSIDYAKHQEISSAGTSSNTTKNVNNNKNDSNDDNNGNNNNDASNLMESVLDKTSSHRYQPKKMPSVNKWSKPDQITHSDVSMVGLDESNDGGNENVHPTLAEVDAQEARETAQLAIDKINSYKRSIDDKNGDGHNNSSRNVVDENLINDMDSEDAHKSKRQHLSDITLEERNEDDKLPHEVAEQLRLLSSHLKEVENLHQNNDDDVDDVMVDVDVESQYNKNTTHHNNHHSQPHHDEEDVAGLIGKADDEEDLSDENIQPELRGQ
# Test: PBM E-score (8-mer binding enrichment) (E-score (-0.5 to 0.5)); higher = stronger / more preferred TF binding
# Details: protein concentration: 200 nM; construct: GST-full length
# Experimental: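 Universal 'all 10-mer' protein binding microarrays (Agilent AMADID 015681) probed with GST-tagged S. cerevisiae TFs (full-length or DBD) made by in vitro transcription/translation (PURExpress), about 100-200 nM. Bound TF was detected with fluorescent anti-GST. Each ungapped 8-mer (which stands for itself and its reverse complement) is scored by the PBM enrichment score (E-score), a modified Wilcoxon-Mann-Whitney statistic from -0.5 to +0.5, computed with the Universal PBM Analysis Suite. Scale: above 0.35 generally sequence-specific binding.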
row,Sequence,PBM E-score
1,GTTCTTCA,0.117
2,GGGTACGA,0.0568
3,TCAATAGA,-0.172
4,CCGGTTCC,-0.286
5,AATGTTGC,0.00562
6,TCTCCAAA,-0.0776
7,AAGGTTTC,-0.0855
8,CGTCGTAC,0.399
9,GAGATGAC,0.141
10,AAACCTGC,-0.168
11,AGACTTTG,0.0104
12,AAAACGAT,0.326
13,CGGTACGA,0.291
14,AATCGTAG,0.197
15,CACGACGC,0.172
16,CAAATAGA,0.0564
17,AAAAGTTA,0.151
18,CTGATATC,0.0641
19,ACATATCG,0.118
20,AACCGATT,0.0401
21,AATATCAA,0.0238
22,GGTAGCTA,-0.16
23,CCCGTGCG,0.054
24,AGTGATTC,0.207
25,TCCGTAAA,0.145

row,Sequence,PBM E-score
1,AAGATATA,0.162
2,GTGATTTA,0.317
3,AAGACAAC,0.0616
4,CGATGATC,0.287
5,CGATATCG,0.372
6,AGACGGCC,-0.0278
7,CCCGACGA,0.196
8,TCGACGCA,0.113
9,CAATACGA,0.281
10,CTCGTACC,0.184
11,CCATTTAG,-0.118
12,AATGGGTG,-0.0386
13,CATCACGA,0.0436
14,AACATCAT,0.309
15,GGGTGACC,0.188
16,GATTGGGA,-0.197
17,CCCAGAAC,-0.144
18,GCGTCCTA,-0.0099
19,CCGATACC,-0.101
20,ATTAACCC,-0.086
21,GAGTATAC,0.0804
22,GTATAAAA,0.356
23,CGTATGAA,0.426
24,GTCGCGAA,0.188
25,AACGAACG,0.144

row,Sequence,PBM E-score
1,TACGATCA,0.208
2,AAAATGGC,0.0419
3,ACGATAAT,0.303
4,CGACAAAC,0.167
5,GAGATACA,0.146
6,ATCACTCG,0.31
7,ATCACCAT,0.254
8,ACAGTTGA,-0.00384
9,AAAAGATA,0.182
10,CGTACTAC,0.274
11,GTCGTGTA,0.239
12,ACGGGTGA,0.32
13,CCGTAGAA,0.298
14,AGACGACC,0.0722
15,ACGAAACC,0.196
16,CACGATCG,0.339
17,ATTAGTGG,0.1
18,GAGTGAGC,0.033
19,ATTACGTA,0.372
20,AGATCGCA,0.0409
21,AAATGATC,0.228
22,GCGTGAGA,0.168
23,TAATATCA,0.344
24,GATTGTCA,0.268
25,GGTACGAA,0.339

row,Sequence,PBM E-score
1,GTAGGGTA,0.0591
2,ACTGACGG,-0.0335
3,ATGAAGAG,0.0548
4,ATCGCAGC,-0.0387
5,TAACGAAA,0.243
6,AGTTGAGG,-0.116
7,ATGACATC,0.308
8,ACTTTGTC,0.217
9,AGGTGAGG,0.115
10,CAGAAGGG,-0.136
11,ATGCACGG,0.258
12,AAGTGCCA,-0.105
13,TATGGGCA,-0.0697
14,AATGATAG,0.229
15,ACGACCAC,0.131
16,CACGATAA,0.296
17,ATCGTGCA,0.282
18,AGATGACT,-0.0855
19,CGGAGACG,0.0614
20,CGTTATAG,0.105
21,CGCTCACA,-0.0723
22,GTATGTCA,0.394
23,CGCGGCGC,-0.00706
24,TTCATAAA,0.0402
25,CGAGTCAA,-0.0144

row,Sequence,PBM E-score
1,AGCGTGCA,0.0338
2,CCCACGAC,0.0916
3,AACACTTG,-0.0627
4,CAATATCA,0.283
5,ACCGTGCC,0.0366
6,ACGGCGAA,0.343
7,CAGCTTTC,-0.00915
8,GTGATCCA,0.132
9,TATTACGA,0.311
10,CAGACGAC,0.191
11,CCCTTAGG,-0.0737
12,ATTGCGTG,-0.126
13,CGCCGCGA,0.0127
14,GTTCGAAC,0.21
15,CCCTTTGA,-0.125
16,AAATGAGG,0.0174
17,AGGGAGGA,-0.187
18,TCCGACGA,0.392
19,ATTGACGC,-0.156
20,ATTGTCAC,0.398
21,AAAATGAT,0.387
22,ATTGTCAG,0.141
23,AGTGACAT,0.43
24,AACGATTA,0.172
25,CTCGCGAC,0.238

row,Sequence,PBM E-score
1,CCACGATA,0.143
2,CCTCTATC,-0.0168
3,TCACACGA,0.297
4,CTATAATA,-0.0104
5,CCGCCATA,-0.072
6,GGAGTGAC,0.333
7,CTCGTGAC,0.344
8,GTACTGCA,-0.101
9,GGCGATCA,-0.0321
10,TACGACAA,0.298
11,AGTGGTTA,0.0354
12,ATTGACGG,0.211
13,AAATGATG,0.318
14,CACGAAGA,0.316
15,GGTATAAC,0.0343
16,AAAGAGTG,-0.101
17,TTACGGAA,0.124
18,GCGACGAA,0.313
19,CATACGCC,-0.00293
20,TGGCTTAA,0.115
21,ATTAGCGA,0.136
22,CCCCATCA,-0.235
23,ACTCGAGA,-0.0317
24,AAAGTGAA,-0.0183
25,CGATATCA,0.363

row,Sequence,PBM E-score
1,AAGAACAT,0.157
2,ATAGTGAA,0.0719
3,GAGCAAGC,-0.0234
4,TGTACCAA,0.0776
5,CGTACCAA,0.353
6,AGTCGCTC,-0.106
7,ACGACGTG,0.232
8,GCGACAAA,0.215
9,AGCACGAA,0.217
10,AATCACTA,0.359
11,GCAAGCGC,-0.201
12,CCGTTTTA,0.203
13,AGGTTTGA,-0.188
14,TCGATCGA,-0.141
15,ATCTGCAG,-0.106
16,GACGAACA,0.253
17,ACTGACTC,-0.262
18,CTAAGTGC,-0.0207
19,TCGCACGA,0.317
20,ATGATCAA,0.273
21,AGTACGTC,0.125
22,AGGTGACC,0.14
